Assay outcomes: PubChem, Broad Institute
Shown are actives, neighbours in structure and some others; about 6.8% of the full set was active somewhere.
C diff growth: inhibitors of Clostridium difficile growth | growth activity, negative = inhibition, % at 16 µg/mL (by protocol) | Clostridium difficile clinical isolate growth, OD600, 24 h; stronger effect = lower value | 86,000 compounds, 0.25% hits;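 active means mean growth activity at or below -80% and every replicate also at or below -80%; inconclusive means mean at or below -80% but some replicate above -80%; inactive means mean growth activity above -80%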
Pf Dd2 growth: inhibitors of Plasmodium falciparum Dd2 growth. P. falciparum Dd2 growth, SYBR Green, 72 h; stronger effect = lower value. activity change, % at 10 µM. 94,000 compounds, 2.3% hits. AID 1159554; in the data active means activity change below about -80%; inconclusive means no clear call, values can overlap the other calls
T cruzi growth-1: inhibitors of T. cruzi proliferation. T. cruzi beta-gal in NIH3T3, GalScreen luminescence, 90 h. inhibition, % at 8.34 µM. 77,000 compounds, 5.9% hits. AID 624255;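 active means mean inhibition above about 93%, with at least 55% of replicates each passing it, limit read from the data, passing the limit was not always enough; inconclusive means only one of those two conditions holds; inactive means neither condition holds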
T cruzi growth-2: inhibitors of T. cruzi proliferation. shares compounds with T cruzi growth-1. T. cruzi beta-gal in NIH3T3, GalScreen luminescence, 90 h. inhibition, % at 8.35 µM. 5,600 compounds, 72% hits;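 active means mean replicate inhibition above about 95% and at least 55% of replicates individually reaching it, limit read from the data; inconclusive means only one of the two criteria is met; inactive means neither criterion is met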
T cruzi growth-3: inhibitors of T. cruzi proliferation. inhibition, % at 2.09 µM. shares compounds with T cruzi growth-1. 5,600 compounds, 21% hits. T. cruzi beta-gal in NIH3T3, GalScreen luminescence, 90 h. AID 651740;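 active means mean inhibition above about 95%, with at least 55% of replicates also reaching it, limit read from the data; inconclusive means meets just one of the two conditions; inactive means meets neither condition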
NIH3T3 tox: cytotoxicity in mouse NIH/3T3 fibroblasts | shares compounds with T cruzi growth-1 | NIH/3T3 viability, CellTiter-Glo ATP luminescence, 90 h | cytotoxicity (signal decrease), % at 8.35 µM | 5,600 compounds, 14% hits | AID 651742;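 active means mean signal decrease across replicates above about 35% based on untreated-well scatter, with enough replicates individually passing, limit read from the data; inconclusive means no rule stated though some were filed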
NIH3T3 tox 2: kills mouse NIH/3T3 fibroblasts | shares compounds with T cruzi growth-1 | NIH/3T3 viability, CellTiter-Glo ATP luminescence, 90 h | inhibition, % at 24.9 µM | 5,600 compounds, 56% hits | AID 651744;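 active means mean loss of cell viability signal at or above a set limit, and enough replicates individually reaching it; inconclusive means meets only the mean limit or only the replicate share; inactive means meets neither condition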
Hits are given with their value; i = inactive; ? = inconclusive; nt = no result shown; ! = a repeat was not active.

SMILES	C diff growth	Pf Dd2 growth	T cruzi growth-1	T cruzi growth-2	T cruzi growth-3	NIH3T3 tox	NIH3T3 tox 2
C[C@H](CO)N1C[C@H](C)[C@H](CN(C)Cc2ccc(C(=O)Nc3ccccc3N)cc2)Oc2c(NC(=O)Nc3ccc(F)cc3)cccc2C1=O	i	i	nt	nt	nt	nt	nt
CC(C)NC(=O)N(C)C[C@@H]1Oc2c(NS(=O)(=O)c3ccc(F)cc3)cccc2C(=O)N([C@H](C)CO)C[C@H]1C	i	i	nt	nt	nt	nt	nt
COc1cccc(C(=O)Nc2ccc3c(c2)C(=O)N(C)C[C@@H](OC)[C@H](C)CN(C)[C@@H](C)CO3)c1	nt	i	i	nt	nt	nt	nt
O=C(Nc1cccc(F)c1)N1CC(=O)N2[C@@H](CO)[C@@H](c3ccc(-c4ccccc4)cc3)[C@@H]2C1	i	i	nt	nt	nt	nt	nt
C[C@@H]1CCCCO[C@H](CN(C)C(=O)Nc2ccccc2)[C@@H](C)CN([C@H](C)CO)C(=O)c2cc(NC(=O)C3CCCCC3)ccc2O1	i	i	i	nt	nt	nt	nt
C[C@@H]1CN([C@H](C)CO)C(=O)c2cc(-c3ccc(C#N)cc3)cnc2O[C@H]1CN(C)C(=O)CC1CC1	i	i	i	nt	nt	nt	nt
C[C@H]1CN([C@@H](C)CO)C(=O)c2cc(NC(=O)Nc3ccc(F)cc3)ccc2O[C@H]1CN(C)Cc1ccc(C(=O)Nc2ccccc2N)cc1	i	i	i	nt	nt	nt	nt
C[C@H]1CN([C@@H](C)CO)C(=O)c2cc(C3=CCCCC3)cnc2O[C@@H]1CN(C)Cc1ccccc1C(=O)O	i	i	108	i	i	i	i
O=C(Nc1ccc(C(F)(F)F)cc1)Nc1ccc2c(c1)[C@H]1C[C@H](CC(=O)N3CCc4ccccc4C3)O[C@@H](CO)[C@H]1O2	i	i	141	96	i	i	103
C[C@@H]1CN([C@H](C)CO)C(=O)c2cccc(NC(=O)Nc3ccc(C(F)(F)F)cc3)c2O[C@H]1CN(C)Cc1ccc(Cl)c(Cl)c1	i	i	?	99	108	i	105
CCNC(=O)[C@@H]1[C@@H](CO)[C@@H]2Cn3c(ccc(C4=CCCCC4)c3=O)[C@@H]2N1C(=O)c1cnccn1	i	i	i	nt	nt	nt	nt
C[C@H]1CCCCO[C@H](CN(C)S(=O)(=O)c2cccs2)[C@@H](C)CN([C@@H](C)CO)C(=O)c2cc(NS(=O)(=O)c3ccc(Cl)cc3)ccc2O1	i	i	102.8	106.2	i	i	i
O=C(O)C[C@H]1C[C@H]2c3cc(NC(=O)C4CCOCC4)ccc3O[C@H]2[C@H](CO)O1	i	i	nt	nt	nt	nt	nt
C/C=C/c1ccc([C@@H]2[C@@H](CO)N(C(C)=O)[C@@H]2CNC(=O)CC2CC2)cc1	i	i	?	i	i	i	i
C/C=C/c1ccc([C@H]2[C@@H](CO)N(C(C)=O)[C@@H]2CNC(=O)c2ccccc2)cc1	i	i	104	97	i	i	i
COc1ccc(S(=O)(=O)N2C[C@H](O)COC[C@H]3O[C@@H](CC(=O)NCc4ccc(Cl)c(Cl)c4)CC[C@@H]32)cc1	i	i	98	100	i	i	42
C[C@H](CO)N1C[C@H](C)[C@@H](CN(C)C(=O)c2ccc(F)cc2)Oc2cc(C3=CCCCC3)ccc2S1(=O)=O	i	i	?	110	i	i	48
O=C(C[C@H]1CC[C@@H]2[C@H](COC[C@H](O)CN2Cc2ccc(Oc3ccccc3)cc2)O1)Nc1nccs1	i	i	133.1	103.1	i	i	52.3
C[C@H](CO)N1C[C@H](C)[C@@H](CN(C)Cc2ccccc2)OCCCC[C@H](C)Oc2ccc(NC(=O)c3ccccc3)cc2C1=O	i	i	i	nt	nt	nt	nt
C[C@@H]1CCCCO[C@H](CN(C)Cc2ccc(C(F)(F)F)cc2)[C@H](C)CN([C@@H](C)CO)C(=O)c2cc(NC(=O)Cc3ccccc3)ccc2O1	nt	i	i	nt	nt	nt	nt
C[C@H](CO)N1C[C@H](C)[C@@H](CN(C)Cc2ccccn2)Oc2ncc(C#CCC3CCCC3)cc2C1=O	i	i	i	nt	nt	nt	nt
COc1ccc(-c2ccc3c(c2)[C@@H]2[C@@H](CCN2S(=O)(=O)c2ccc(OC)cc2)[C@H](CO)N3)cc1	i	i	i	nt	nt	nt	nt
CCS(=O)(=O)N1CC2(C1)[C@H](c1ccccc1)[C@H](CO)N2Cc1ccccn1	i	i	nt	nt	nt	nt	nt
C/C=C/c1ccc2c(c1)O[C@@H](CN(C)S(=O)(=O)c1ccc(C)cc1)[C@@H](C)CN([C@H](C)CO)S2(=O)=O	i	i	113.6	99.7	i	i	67.3
N#C[C@H]1[C@@H](c2ccc(C3=CCCC3)cc2)[C@H](CO)N1C(=O)NC1CCCC1	i	i	i	nt	nt	nt	nt
SMILES	C diff growth	Pf Dd2 growth	T cruzi growth-1	T cruzi growth-2	T cruzi growth-3	NIH3T3 tox	NIH3T3 tox 2
CN1C(=O)c2cc(NC(=O)c3cccc(C(F)(F)F)c3)ccc2OC[C@@H]2O[C@H](CC(=O)NCCN3CCCC3)CC[C@@H]21	i	i	98	99	i	i	i
CC(=O)N(C)C[C@@H]1Oc2ncc(-c3ccc(F)cc3)cc2C(=O)N([C@@H](C)CO)C[C@@H]1C	i	i	i	nt	nt	nt	nt
C[C@H](CO)N1C[C@H](C)[C@@H](CN(C)Cc2ccc3c(c2)OCO3)Oc2ccc(NC(=O)CCCCCC(=O)Nc3ccccc3N)cc2C1=O	i	i	nt	nt	nt	nt	nt
COCC(=O)N1[C@@H]2Cn3c(ccc(/C=C/c4ccccc4)c3=O)[C@H]1[C@@H](C(=O)N1CCOCC1)[C@@H]2CO	i	nt	i	nt	nt	nt	nt
COc1ccc(S(=O)(=O)N(C)C[C@@H]2OCCCC[C@H](C)Oc3ccc(NS(=O)(=O)c4cccs4)cc3C(=O)N([C@@H](C)CO)C[C@H]2C)cc1	i	i	i	nt	nt	nt	nt
C[C@@H]1CN([C@@H](C)CO)C(=O)CCCn2cc(nn2)CO[C@H]1CN(C)Cc1ccc2c(c1)OCCN2C	i	i	i	nt	nt	nt	nt
CCCNC(=O)N1CC2(C1)[C@H](c1ccccc1)[C@H](CO)N2Cc1ccccn1	i	i	nt	nt	nt	nt	nt
CN(C)CC#Cc1ccc([C@H]2[C@@H](CO)N3CCCCN(C(=O)C4CC4)C[C@@H]23)cc1	i	i	i	nt	nt	nt	nt
O=C(NC1CCC1)[C@H]1[C@H](CO)[C@H]2Cn3c(ccc(-c4ccc(F)cc4)c3=O)[C@H]2N1Cc1ccccn1	i	nt	i	nt	nt	nt	nt
C[C@@H]1CCCCO[C@H](CN(C)Cc2ccc(C(=O)O)cc2)[C@@H](C)CN([C@H](C)CO)C(=O)c2cc(NS(=O)(=O)c3ccc(Cl)cc3)ccc2O1	i	i	i	nt	nt	nt	nt
COc1ccc(C#Cc2ccc([C@H]3[C@H](CO)N4CCCCN(Cc5ccncc5)C[C@@H]34)cc2)cc1	i	i	89.6	108.6	i	49.5	105.0
CCCNC(=O)N1[C@H](CO)[C@@H](c2ccc(C3=CCCCC3)cc2)[C@@H]1C#N	i	i	105.0	i	i	i	i
CC(C)CC#Cc1ccc2c(c1)O[C@@H](CN(C)Cc1cccnc1)[C@H](C)CN([C@H](C)CO)S2(=O)=O	i	nt	i	nt	nt	nt	nt
Cc1noc(C)c1S(=O)(=O)Nc1ccc2c(c1)C(=O)N([C@@H](C)CO)C[C@@H](C)[C@@H](CN(C)Cc1ccc(C(F)(F)F)cc1)OCCCC[C@@H](C)O2	nt	i	99	i	112	i	106
